According to PubChem BioAssay AID1159580 (chemical genetic matrix, 2015):
About 2,000 (36%) of roughly 5,500 compounds were called active. Another 18% or so got no clear call; they are omitted. Rule as the data show it: active = normalized growth mostly below about 0.91 (no sharp cut-off); inconclusive = no clear call, values can overlap the other calls; inactive = mostly above about 0.92. The list shows a part of the results.

Experiment: chemical genetic growth profiling, strain panel (AID 1159580);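 also: tested at 20 µM; growth read once vehicle control cultures reached saturation at 30 °C; 1 = growth at the plate median or of vehicle wells; lower values mean less growth of the strain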
Details: growth OD
[1] = S. cerevisiae deletion strains, locus YAL013W, strain DEP1, hits give low values
[2] = S. cerevisiae deletion strains, locus YAL040C, strain CLN3, hits give low values
[3] = S. cerevisiae deletion strains, locus YCL061C, strain MRC1 (second series), hits give low values
[4] = S. cerevisiae deletion strains, locus YDR363W, strain ESC2, hits give low values
[5] = S. cerevisiae deletion strains, locus YER002W, strain NOP16, hits give low values
[6] = S. cerevisiae deletion strains, locus YJR075W, strain HOC1, hits give low values
[7] = S. cerevisiae deletion strains, locus YMR263W, strain SAP30, hits give low values
[8] = S. cerevisiae deletion strains, locus YMR307W, strain GAS1, hits give low values
[9] = S. cerevisiae deletion strains, locus YNL153C, strain GIM3, hits give low values
[10] = S. cerevisiae deletion strains, locus YNL175C, strain NOP13, hits give low values
[11] = S. cerevisiae deletion strains, locus YNL197C, strain WHI3, hits give low values
[12] = S. cerevisiae deletion strains, locus YNL224C, strain SQS1, hits give low values
[13] = S. cerevisiae deletion strains, locus YNL322C, strain KRE1, hits give low values
[14] = S. cerevisiae deletion strains, locus YOR083W, strain WHI5 (second series), hits give low values
[15] = S. cerevisiae deletion strains, locus YPL055C, strain LGE1, hits give low values
[16] = S. cerevisiae deletion strains, locus YBR229C, strain ROT2, hits give low values
[17] = S. cerevisiae deletion strains, locus YDL101C, strain DUN1, hits give low values
[18] = S. cerevisiae deletion strains, locus YDR150W, strain NUM1, hits give low values
[19] = S. cerevisiae deletion strains, locus YEL061C, strain CIN8, hits give low values
[20] = S. cerevisiae deletion strains, locus YGR078C, strain PAC10, hits give low values
[21] = S. cerevisiae deletion strains, locus YHR030C, strain SLT2, hits give low values
[22] = S. cerevisiae deletion strains, locus YHR087W, strain rtc3, hits give low values
[23] = S. cerevisiae deletion strains, locus YJR043C, strain POL32, hits give low values
[24] = S. cerevisiae deletion strains, locus YLR039C, strain RIC1, hits give low values
[25] = S. cerevisiae deletion strains, locus YLR058C, strain SHM2 (second series), hits give low values
[26] = S. cerevisiae deletion strains, locus YLR085C, strain ARP6, hits give low values
[27] = S. cerevisiae deletion strains, locus YLR262C, strain YPT6, hits give low values
[28] = S. cerevisiae deletion strains, locus YML094W, strain GIM5, hits give low values
[29] = S. cerevisiae deletion strains, locus YMR219W, strain ESC1, hits give low values
[30] = S. cerevisiae deletion strains, locus YNL298W, strain CLA4 (second series), hits give low values
[31] = S. cerevisiae deletion strains, locus YNR030W, strain Alg12, hits give low values
[32] = S. cerevisiae deletion strains, locus YOL006C, strain TOP1, hits give low values
[33] = S. cerevisiae deletion strains, locus YPL241C, strain CIN2, hits give low values
[34] = S. cerevisiae deletion strains, locus YPR135W, strain CTF4, hits give low values
[35] = S. cerevisiae deletion strains, locus YJL187C, strain SWE1, hits give low values
[36] = S. cerevisiae strains, strain wild type, hits give low values
[37] = S. cerevisiae deletion strains, locus YHR079C, strain IRE1, hits give low values
[38] = S. cerevisiae deletion strains, locus YJL095W, strain BCK1, hits give low values
[39] = S. cerevisiae deletion strains, locus YJR066W, strain TOR1, hits give low values
[40] = S. cerevisiae deletion strains, locus YLR113W, strain HOG1, hits give low values
[41] = S. cerevisiae deletion strains, locus YNL183C, strain NPR1, hits give low values
[42] = S. cerevisiae deletion strains, locus YOR231W, strain MKK1, hits give low values
[43] = S. cerevisiae deletion strains, locus YPL256C, strain CLN2, hits give low values

Measured: normalized growth

C[C@@H](NC(=O)/C(C#N)=C/c1ccc(O)c(O)c1)c1ccccc1
inactive: [1] 0.997 | [2] 0.993 | [3] 0.983 | [4] 1.01 | [5] 0.998 | [6] 0.963 | [7] 1 | [8] 1.01 | [9] 0.978 | [10] 1 | [11] 1 | [12] 1.01 | [13] 1.01 | [14] 1.01 | [15] 0.932

CCCc1cc(=O)oc2c1c(C)nn2-c1ccccc1
inactive: [16] 0.94 | [17] 0.954 | S. cerevisiae deletion strains, locus YDL134C, strain PPH21, hits give low values 0.938 | [18] 0.978 | [20] 0.935 | [23] 0.998 | [28] 0.921 | [7] 0.956 | [13] 0.944
active: [1] 0.932 | [19] 0.885 | [21] 0.432 | [22] 0.862 | [6] 0.869 | [24] 0.786 | [25] 0.923 | [26] 0.539 | [27] 0.744 | [29] 0.938 | [9] 0.864 | [30] 0.839 | [31] 0.875 | [32] 0.599 | [15] 0.799 | [33] 0.782 | [34] 0.552

CCCc1cc(=O)oc2cc(OCC(=O)OCC)ccc12
inactive: [1] 0.997 | [16] 0.971 | [17] 0.945 | [18] 0.986 | [19] 0.963 | [20] 0.985 | [21] 0.759 | [22] 0.963 | [35] 0.991 | [23] 1 | [6] 0.972 | S. cerevisiae deletion strains, locus YKL190W, strain CNB1, hits give low values 0.995 | [24] 0.925 | [25] 0.991 | [26] 0.913 | [27] 0.958 | [28] 0.883 | [29] 0.987 | [7] 1.03 | [9] 0.98 | [30] 0.961 | [13] 0.995 | [31] 0.965 | [32] 0.864 | [15] 0.922 | [33] 1.04 | [34] 0.82 | [36] 0.99

Cc1nn(-c2cccc(Cl)c2)c2oc(=O)cc(C(F)(F)F)c12
inactive: S. cerevisiae deletion strains, locus YAR019C, strain CDC15, hits give low values 0.977 | S. cerevisiae deletion strains, locus YBL105C, strain PKC1, hits give low values 0.966 | S. cerevisiae deletion strains, locus YBR135W, strain CKS1, hits give low values 0.975 | S. cerevisiae deletion strains, locus YBR136W, strain MEC1, hits give low values 0.974 | S. cerevisiae deletion strains, locus YBR160W, strain CDC28, hits give low values 0.974 | S. cerevisiae deletion strains, locus YDL017W, strain CDC7, hits give low values 0.968 | S. cerevisiae deletion strains, locus YDL028C, strain MPS1, hits give low values 0.979 | [17] 0.961 | S. cerevisiae deletion strains, locus YDL108W, strain KIN28, hits give low values 0.968 | S. cerevisiae deletion strains, locus YDL132W, strain cdc53, hits give low values 0.972 | S. cerevisiae deletion strains, locus YDR052C, strain DBF4, hits give low values 0.96 | S. cerevisiae deletion strains, locus YDR054C, strain cdc34, hits give low values 0.973 | S. cerevisiae deletion strains, locus YDR226W, strain ADK1, hits give low values 0.962 | S. cerevisiae deletion strains, locus YFL009W, strain cdc4, hits give low values 0.964 | S. cerevisiae deletion strains, locus YFL029C, strain CAK1, hits give low values 0.976 | S. cerevisiae deletion strains, locus YFR003C, strain YPI1, hits give low values 0.966 | S. cerevisiae deletion strains, locus YFR028C, strain CDC14, hits give low values 0.971 | S. cerevisiae deletion strains, locus YHR205W, strain SCH9, hits give low values 0.615 | S. cerevisiae deletion strains, locus YIL147C, strain SLN1, hits give low values 0.976 | S. cerevisiae deletion strains, locus YJL128C, strain PBS2, hits give low values 0.95 | S. cerevisiae deletion strains, locus YJR016C, strain ILV3, hits give low values 0.976 | S. cerevisiae deletion strains, locus YKL101W, strain HSL1, hits give low values 0.776 | S. cerevisiae deletion strains, locus YKL193C, strain SDS22, hits give low values 0.975 | S. cerevisiae deletion strains, locus YMR001C, strain CDC5, hits give low values 0.962 | S. cerevisiae deletion strains, locus YMR205C, strain PFK2 (second series), hits give low values 0.78 | S. cerevisiae deletion strains, locus YMR277W, strain FCP1, hits give low values 0.98 | S. cerevisiae deletion strains, locus YNL006W, strain LST8, hits give low values 0.977 | S. cerevisiae deletion strains, locus YNL161W, strain CBK1, hits give low values 0.968 | S. cerevisiae deletion strains, locus YNL207W, strain RIO2, hits give low values 0.963 | S. cerevisiae deletion strains, locus YNL222W, strain SSU72, hits give low values 0.975 | S. cerevisiae deletion strains, locus YOL078W, strain AVO1, hits give low values 0.97 | S. cerevisiae deletion strains, locus YOR061W, strain CKA2, hits give low values 0.681 | S. cerevisiae deletion strains, locus YOR329C, strain SCD5, hits give low values 0.964 | S. cerevisiae deletion strains, locus YPL209C, strain IPL1, hits give low values 0.972 | S. cerevisiae deletion strains, locus YPR025C, strain CCL1, hits give low values 0.968 | S. cerevisiae deletion strains, locus YPR106W, strain ISR1, hits give low values 0.979 | S. cerevisiae deletion strains, locus YPR111W, strain DBF20, hits give low values 0.96 | S. cerevisiae deletion strains, strain NNK1, hits give low values 0.978 | S. cerevisiae deletion strains, strain TSCII, hits give low values 0.967
active: S. cerevisiae deletion strains, locus YDL214C, strain PRR2, hits give low values 0.609 | S. cerevisiae deletion strains, locus YDR477W, strain SNF1, hits give low values 0.566 | S. cerevisiae deletion strains, locus YER123W, strain YCK3, hits give low values 0.342 | S. cerevisiae deletion strains, locus YER133W, strain GLC7, hits give low values 0.48 | S. cerevisiae deletion strains, locus YFR019W, strain FAB1, hits give low values 0.572 | S. cerevisiae deletion strains, locus YGR040W, strain KSS1, hits give low values 0.654 | S. cerevisiae deletion strains, locus YGR052W, strain FMP48, hits give low values 0.538 | S. cerevisiae deletion strains, locus YGR092W, strain DBF2, hits give low values 0.367 | [21] 0.154 | [37] 0.231 | S. cerevisiae deletion strains, locus YHR082C, strain KSP1, hits give low values 0.508 | [38] 0.359 | S. cerevisiae deletion strains, locus YJL157C, strain FAR1, hits give low values 0.467 | S. cerevisiae deletion strains, locus YJR066W, strain TOR1 (second series), hits give low values 0.552 | [39] 0.343 | S. cerevisiae deletion strains, locus YKL048C, strain ELM1, hits give low values 0.753 | S. cerevisiae deletion strains, locus YKL067W, strain YNK1, hits give low values 0.705 | S. cerevisiae deletion strains, locus YKL203C, strain TOR2, hits give low values 0.614 | [40] 0.35 | S. cerevisiae deletion strains, locus YLR133W, strain CKI1, hits give low values 0.545 | S. cerevisiae deletion strains, locus YLR403W, strain SFP1, hits give low values 0.393 | S. cerevisiae deletion strains, locus YML070W, strain DAK1, hits give low values 0.515 | S. cerevisiae deletion strains, locus YNL020C, strain ARK1, hits give low values 0.574 | [41] 0.464 | S. cerevisiae deletion strains, locus YNL307C, strain MCK1 (second series), hits give low values 0.536 | S. cerevisiae deletion strains, locus YOL136C, strain PFK27, hits give low values 0.342 | S. cerevisiae deletion strains, locus YOR119C, strain RIO1, hits give low values 0.544 | [42] 0.501 | S. cerevisiae deletion strains, locus YPL031C, strain PHO85, hits give low values 0.535 | S. cerevisiae deletion strains, locus YPL153C, strain RAD53, hits give low values 0.6 | S. cerevisiae deletion strains, locus YPL204W, strain HRR25, hits give low values 0.469 | [43] 0.201

O=C(O)C1C2CCC1C(O)C2 (centres undefined)
inactive: [1] 0.99 | [16] 1.02 | [17] 0.981 | [18] 1 | [19] 1.02 | [20] 0.998 | [21] 0.98 | [22] 0.99 | [35] 1.02 | [23] 1 | [6] 1.02 | [24] 0.967 | [25] 1.02 | [26] 1.03 | [27] 0.968 | [28] 1.01 | [29] 0.998 | [7] 0.998 | [8] 1.01 | [9] 0.976 | [30] 1 | [13] 1 | [31] 1.01 | [32] 0.972 | [15] 1.03 | [33] 0.997 | [34] 0.979 | [36] 0.967

NC(=O)c1ncn(C2OC(CO)C(O)C2O)c1O (centres undefined)
inactive: [1] 1.01 | [2] 1.01 | [3] 1.01 | [4] 1.01 | [5] 1 | S. cerevisiae deletion strains, locus YNL128W, strain TEP1, hits give low values 0.998 | [9] 1.02 | [10] 1 | [11] 1.01 | [12] 1 | [14] 1.02

Cc1onc(-c2c(Cl)cccc2Cl)c1NC(=O)O/N=C\c1ccc(N(C)C)cc1
inactive: [16] 0.975 | S. cerevisiae deletion strains, locus YCL061C, strain MRC1, hits give low values 0.994 | [17] 0.978 | [22] 1.02 | [6] 1.04 | [24] 0.865 | [25] 0.992 | [27] 0.956 | [29] 1.02 | [13] 0.962 | [34] 0.698 | [36] 0.956
active: [1] 0.807 | [18] 0.693 | [19] 0.338 | [20] 0.861 | [21] 0.12 | [23] 0.769 | [26] 0.0906 | [28] 0.152 | [7] 0.78 | [9] 0.907 | [30] 0.266 | [31] 0.357 | [32] 0.25 | [15] 0.624 | [33] 0.44

CCC(C)[C@H]1O[C@]2(CC[C@@H]1C)C[C@@H]1C[C@@H](C/C=C(\C)[C@@H](OC3C[C@H](OC)C(O[C@H]4C[C@H](OC)[C@@H](O)[C@H](C)O4)[C@H](C)O3)[C@@H](C)/C=C/C=C3\CO[C@@H]4[C@H](O)C(C)=C[C@@H](C(=O)O1)[C@]34O)O2 (some centres undefined)
inactive: [21] 0.995 | [37] 0.992 | [38] 0.964 | [39] 0.941 | [40] 0.993 | [41] 0.948 | [42] 1 | [43] 0.94
